From PubChem BioAssay AID1347075 (National Center for Advancing Translational Sciences (NCATS), 2019)
In all, about 400,000 compounds went through this assay and about 5,500 (1.4%) were called active. Roughly 9% stayed inconclusive and do not appear here. What follows is part of a selection rich in actives, with near analogues and random picks from the rest. Values without a mark were called inactive. Calls follow the shape of the dose curve; as a rule, active = well fitted cell-killing curve with a large enough effect; inconclusive = small, poorly fitted or top-dose-only effect, or effect the other way; inactive = flat fitted curve, though single readings scatter.

Assay: qHTS assay for MDR1-selective chemotherapeutics: Primary screen using the parental adenocarcinoma cell KB-3-1; also: nearly all actives have a fitted effect of over 60% in size
Settings: KB-3-1 viability, CellTiter-Glo ATP luminescence, 72 h; series mostly up to 46.1 µM; activity change, negative = cytotoxic: at the top concentration
Method in brief: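 Viability of parental KB-3-1 cells, measured by CellTiter-Glo luminescence, followed a 72 h incubation at 37 °C with pinned compounds in phenol-red-free DMEM containing 10% FBS.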
% is scaled to controls: 0 for no effect and ±100 for the full control effect; potency is read from the fitted curve at half-maximal effect.

Row | Compound | activity change, negative = cytotoxic [%] | Potency
1 | CCOc1cc(/C=C(\C#N)C(=O)Nc2ccccc2C)ccc1OCc1cc(=O)n2nc(CC)sc2n1 | -5.35 | 
2 | Cc1nc2nc(SCC(=O)N(Cc3ccccc3)C(C)C)nn2c(C)c1Cc1ccccc1Cl | -11.4 | 
3 | Cc1oc2c(c1C(=O)Nc1ccc(F)c(F)c1)C1=NCCN1C=N2 | 16.5 | 
4 | COc1ccccc1NS(=O)(=O)c1ccc(C(=O)N2CCN(c3ccccc3O)CC2)cc1 | 1.02 | 
5 | Cc1cccc(CSc2nc3ccncc3n2Cc2ccc(C(=O)O)cc2)c1 |  | inactive
6 | Cc1cc(-c2ccc(S(=O)(=O)N3CCN(c4cccc(C(F)(F)F)c4)CC3)s2)on1 | -7.84 | 
7 | CCCCC(CCCC)c1ccc(C=Nc2ccc(/C=C/c3ccnc4ccccc34)cc2)cc1 | 0 | 
8 | O=C(NCc1ccccc1)C1CCN(S(=O)(=O)c2ccc3[nH]c(=O)ccc3c2)CC1 | 0.516 | 
9 | CCc1cc2c(N3CCN(c4nnc(CC)s4)CC3)ncnc2s1 |  | 9.2 µM (active)
10 | COc1cc(OC)c(OC)cc1/C=C/c1nc2ccccc2c(=O)n1-c1ccc(Br)c(C)c1 | -8.72 | 
11 | O=C1C=C(c2ccnc3cc(Cl)ccc23)C[C@@H](c2ccc3c(c2)OCO3)C1 |  | 23.1 µM (active)
12 | O=C(CN1C(=O)S/C(=C\c2ccccc2Cl)C1=O)NC1C=CS(=O)(=O)C1 (stereo unspecified) | 0 | 
13 | COc1ccc(NC(=O)c2cnc(Nc3ccc(C)c(Cl)c3)c3ccccc23)cc1OC | 13.9 | 
14 | CC(C)(C)NC(=O)CSc1nc(-c2ccc(F)cc2)cc(C(F)(F)F)n1 | 4.09 | 
15 | Cc1cccn2c(=O)c3cc(C(=O)NCCN4CCOCC4)c(=N)n(Cc4cccnc4)c3nc12 |  | 8.2 µM (active)
16 | CCc1nn(-c2cc(Oc3cccc4ccccc34)nc(-c3ccccc3)n2)c(N)c1C#N |  | 5.8 µM (active)
17 | Cc1cc(C)nc(NS(=O)(=O)c2ccc(NC(=O)c3cc(=O)c4ccc(C)c(C)c4o3)cc2)n1 | -0.0966 | 
18 | O=C(NCc1ccc(F)cc1)c1ccc(Cn2c(SCc3ccc(F)cc3)nc3cccnc32)cc1 | -6.9 | 

Row | Compound | activity change, negative = cytotoxic [%] | Potency
19 | O=C1C[C@H]2C=CCc3cccc(c32)CN1Cc1ccccc1 | -5.23 | 
20 | CCc1cccc(C)c1NS(=O)(=O)c1cc(Br)cnc1N | 3.61 | 
21 | COc1cccc(C(c2c(O)cc(C)n(Cc3ccco3)c2=O)N2CCN(c3ccccc3)CC2)c1 (stereo unspecified) | 3.01 | 
22 | Cc1noc(C)c1S(=O)(=O)N(CC(=O)Nc1ccc2c(c1)OCCO2)c1ccc(C(C)C)cc1 | -18.5 | 
23 | COc1ccc(-c2cc(NC(C)=O)c3ncc(-c4cc(OC)c(OC)c(OC)c4)n3c2)cn1 |  | 5.8 µM (active)
24 | COc1ccc(CC(=O)N2CC(=O)Nc3ccc(Br)cc3C2c2ccc(F)cc2)cc1OC (stereo unspecified) | -1.37 | 
25 | CCc1ccc(Sc2cc(C(=O)NCCCOC(C)C)c3ccccc3n2)cc1 | -1.08 | 
26 | CC1(C)C=Cc2c(ccc(C(=O)/C=C/c3ccccc3)c2O)O1 | 9.25 | 
27 | CCOC(=O)c1ccc(NC(=O)CCn2cnnn2)cc1 | 8.4 | 
28 | COC(=O)C1(C)NC(c2ccc(C)cc2)C2C(=O)N(c3ccc(F)cc3)C(=O)C21 (stereo unspecified) | -1.4 | 
29 | O=C(Nc1ccc(-c2nc3cc(NC(=O)c4ccccc4Cl)ccc3o2)cc1)c1ccccc1Cl | -9.52 | 
30 | CCn1c2c(c(=O)n3ncc(C(=O)N4CCN(c5ccccc5)CC4)c13)CN(Cc1ccc(OC)cc1)CC2 | -2.44 | 
31 | CC(=O)Nc1ccc(S(=O)(=O)N2CCN(c3ccccc3)CC2)cc1 | -4.79 | 
32 | COc1ccc(N2CCN(C(=O)COc3ccc4c(C)cc(=O)oc4c3)CC2)cc1 | 14.4 | 
33 | Cc1nn(-c2ccccc2)c(C)c1NC(=O)COc1ccc(Cl)cc1Cl |  | 5.17 µM (active)
34 | CC(C)(C)NCc1cc(Br)ccc1OC1CCCC1 | -6.93 | 
35 | O=C1/C(=C\c2ccc([N+](=O)[O-])cc2)CS(=O)(=O)C/C1=C/c1ccc([N+](=O)[O-])cc1 |  | 1.46 µM (active)
36 | COc1ccc2c(c1OC)C(=O)OC2Nc1nc(-c2ccccc2)cs1 (stereo unspecified) |  | 3.66 µM (active)
